Experimental data from the supplement of paper PMC13380429.

Experiments:
[1] = test system: Vero E6 infected with SARS-CoV-2; experiment: morphology score (similarity to uninfected cells); higher = more like uninfected cells; settings: 24 h
[2] = test system: Vero E6 infected with SARS-CoV-2; experiment: SARS-CoV-2 infection rate relative to infected DMSO; higher = more infection, active = 60 or less; settings: 24 h

CC(C)c1cc(-c2ccc(F)c3ccccc23)nc(N)n1 (10 µM)
morphology score [1]: 0.153 | SARS-CoV-2 infection rate [2]: 108% (inactive)

CN(N=O)C(=O)N[C@@H](C=O)[C@@H](O)[C@H](O)[C@H](O)CO [streptozotocin] (10 µM)
morphology score [1]: 0.0397 | SARS-CoV-2 infection rate [2]: 96% (inactive)

CCN(CC)CCNC(=O)c1ccccc1I (10 µM)
morphology score [1]: 0.221 | SARS-CoV-2 infection rate [2]: 91% (inactive)

C=CCN1CCc2cc(O)c(O)cc2[C@H](c2ccccc2)C1 (10 µM)
morphology score [1]: -0.0101 | SARS-CoV-2 infection rate [2]: 95% (inactive)

COc1ccc(-c2ccc3ncc4c(c3c2)n(-c2ccc(N3CCNCC3)c(C(F)(F)F)c2)c(=O)n4C)cn1 (0.833333 µM)
morphology score [1]: 0.115 | SARS-CoV-2 infection rate [2]: 104% (inactive)

COc1ccc(/C=C/CCCCOc2ccc(C(=O)c3cccc(C(=O)O)c3)cc2CCC(=O)O)cc1 (10 µM)
morphology score [1]: 0.0773 | SARS-CoV-2 infection rate [2]: 95% (inactive)

CC(C)(S)C(N)C(=O)O (stereo in doubt) [penicillamine-(racemic)] (10 µM)
morphology score [1]: 0.0971 | SARS-CoV-2 infection rate [2]: 100% (inactive)

COc1cc(O)c2c(c1)C(=O)c1cc(C)cc(O)c1C2=O [rheochrysidin] (10 µM)
morphology score [1]: 0.119 | SARS-CoV-2 infection rate [2]: 109% (inactive)

O=c1c(-n2ccnn2)c[nH]n1-c1cc(N2CCOCC2)ncn1 [molidustat] (10 µM)
morphology score [1]: 0.0599 | SARS-CoV-2 infection rate [2]: 98.5% (inactive)

CN1CCC[C@@H](CC2c3ccccc3Sc3ccccc32)C1 (racemic) [metixene] (0.833333 µM)
morphology score [1]: 0.383 | SARS-CoV-2 infection rate [2]: 86% (inactive)

NC(=O)c1ccc(I)c([N+](=O)[O-])c1 [iniparib] (10 µM)
morphology score [1]: 0.0662 | SARS-CoV-2 infection rate [2]: 106% (inactive)

CC[C@H](C)C(=O)O[C@H]1C[C@@H](C)C=C2C=C[C@H](C)[C@H](CC[C@@H]3C[C@@H](O)CC(=O)O3)[C@H]21 [lovastatin] (10 µM)
morphology score [1]: 0.0359 | SARS-CoV-2 infection rate [2]: 110% (inactive)

CC(C)(Sc1ccncc1-c1ccc(C#N)c2ccccc12)C(=O)O [verinurad] (10 µM)
morphology score [1]: 0.122 | SARS-CoV-2 infection rate [2]: 98% (inactive)

CC1(C)S[C@@H]2[C@H](NC(=O)Cc3ccccc3)C(=O)N2[C@H]1C(=O)O [benzylpenicillin] (10 µM)
morphology score [1]: -0.0812 | SARS-CoV-2 infection rate [2]: 114% (inactive)

CC(O)(C(=O)Nc1ccc(S(=O)(=O)c2ccccc2)cc1)C(F)(F)F (configuration not stated) (10 µM)
morphology score [1]: 0.347 | SARS-CoV-2 infection rate [2]: 78% (inactive)

CCCCCCN(CCCCCC)C(=O)Cc1c(-c2ccc(Cl)cc2)[nH]c2ccc(Cl)cc12 (10 µM)
morphology score [1]: -0.00824 | SARS-CoV-2 infection rate [2]: 103% (inactive)

COc1ccc2cc1Oc1cc3c(cc1OC)CC[N+](C)(C)[C@H]3Cc1ccc(cc1)Oc1c(OC)c(OC)cc3c1[C@@H](C2)[N+](C)(C)CC3 [metocurine] (10 µM)
morphology score [1]: 0.103 | SARS-CoV-2 infection rate [2]: 104% (inactive)

Cc1c(N(C)CS(=O)(=O)O)c(=O)n(-c2ccccc2)n1C [metamizole] (10 µM)
morphology score [1]: 0.141 | SARS-CoV-2 infection rate [2]: 93.5% (inactive)

C=CCN1CCCC1CNC(=O)c1cc2nn[nH]c2cc1OC (configuration not stated) [alizapride] (10 µM)
morphology score [1]: -0.124 | SARS-CoV-2 infection rate [2]: 121% (inactive)

Cc1c(F)cc(C(=O)NC2CC2)cc1-c1c(F)cn2c(C(C)(C)C)nnc2c1F (10 µM)
morphology score [1]: -0.202 | SARS-CoV-2 infection rate [2]: 108% (inactive)

Nc1ncnc2c1ncn2[C@H]1CC[C@@H](CO)O1 [dideoxyadenosine] (10 µM)
morphology score [1]: 0.103 | SARS-CoV-2 infection rate [2]: 99% (inactive)

COc1cc(OC)c(NC(=O)Nc2cc(C)on2)cc1Cl (10 µM)
morphology score [1]: 0.268 | SARS-CoV-2 infection rate [2]: 87% (inactive)

N#C[C@@H]1C[C@@H]2C[C@@H]2N1C(=O)[C@@H](N)C12CC3CC(CC(O)(C3)C1)C2 (10 µM)
morphology score [1]: -0.0311 | SARS-CoV-2 infection rate [2]: 105% (inactive)

CC(=O)Oc1ccccc1C(=O)Oc1ccccc1C(=O)O [acetylsalicylsalicylic-acid] (10 µM)
morphology score [1]: 0.0259 | SARS-CoV-2 infection rate [2]: 103% (inactive)

O=C(O)Cc1cccc2c(=O)cc(-c3ccccc3)oc12 [mitoflaxone] (10 µM)
morphology score [1]: 0.0177 | SARS-CoV-2 infection rate [2]: 106% (inactive)

N#Cc1nn(-c2c(Cl)cc(C(F)(F)F)cc2Cl)c(N)c1[S+]([O-])C(F)(F)F (configuration not stated) [fipronil] (10 µM)
morphology score [1]: 0.0672 | SARS-CoV-2 infection rate [2]: 102% (inactive)

CC[C@@H](C)CNCC(=O)N1CCc2sccc2[C@@H]1COc1cccc(C)c1 (10 µM)
morphology score [1]: 0.447 | SARS-CoV-2 infection rate [2]: 58.5% (active)

CCCCN(CCCC)CCC(O)c1cc2c(Cl)cc(Cl)cc2c2cc(C(F)(F)F)ccc12 (configuration not stated) [halofantrine] (10 µM)
morphology score [1]: 0.406 | SARS-CoV-2 infection rate [2]: 79.5% (inactive)

CN[C@@H](C)[C@H]1[C@H](O)C[C@@]2(C)[C@@H]3CC[C@H]4C(C)(C)[C@@H](NC)CC[C@@]45C[C@@]35CC[C@]12C [cyclovirobuxin-D] (10 µM)
morphology score [1]: 0.331 | SARS-CoV-2 infection rate [2]: 97% (inactive)

CN[C@@H]1[C@@H](O)[C@@H](O[C@@H]2[C@@H](O)[C@H](O[C@H]3OC(CN)=CC[C@H]3N)[C@@H](N)C[C@H]2N)OC[C@]1(C)O [Sisomicin (sulfate)] (10 µM)
morphology score [1]: 0.222 | SARS-CoV-2 infection rate [2]: 102% (inactive)

COc1ccc2cc1Oc1ccc(cc1)C[C@H]1c3c(cc4c(c3Oc3cc5c(cc3OC)CCN(C)[C@@H]5C2)OCO4)CCN1C [cepharanthine] (10 µM)
morphology score [1]: 0.461 | SARS-CoV-2 infection rate [2]: 77.5% (inactive)

CC(=O)O[C@H]1C[C@@H]2CC[C@@H]3[C@H](CC[C@@]4(C)[C@H]3C[C@H]([N+]3(C)CCCCC3)[C@@H]4OC(C)=O)[C@@]2(C)C[C@@H]1[N+]1(C)CCCCC1 [pancuronium] (10 µM)
morphology score [1]: 0.254 | SARS-CoV-2 infection rate [2]: 102% (inactive)

Cc1cc(C(N)=O)ccc1-n1c(CCC(=O)O)ccc1-c1ccc(-n2ccnc2)cc1 (10 µM)
morphology score [1]: 0.066 | SARS-CoV-2 infection rate [2]: 89% (inactive)

O=S1(=O)CCN(CN2CCS(=O)(=O)NC2)CN1 [taurolidine] (10 µM)
morphology score [1]: -0.0437 | SARS-CoV-2 infection rate [2]: 109% (inactive)

O=C(O)/C=C\c1c[nH]cn1 [cis-Urocanic acid] (10 µM)
morphology score [1]: 0.143 | SARS-CoV-2 infection rate [2]: 104% (inactive)

c1cc(Cc2cnc[nH]2)ccn1 [immethridine] (10 µM)
morphology score [1]: 0.158 | SARS-CoV-2 infection rate [2]: 109% (inactive)

O=C1c2cccc3c2[C@H](CCC3)CN1[C@@H]1CN2CCC1CC2 [palonosetron] (10 µM)
morphology score [1]: 0.324 | SARS-CoV-2 infection rate [2]: 91.5% (inactive)

CN(C)CCNc1nc2cc(O)ccc2c2c1C(=O)c1ccccc1-2 (10 µM)
morphology score [1]: -0.234 | SARS-CoV-2 infection rate [2]: 106% (inactive)

CCc1c2c(nc3ccc(OC(=O)N4CCC(N5CCCCC5)CC4)cc13)-c1cc3c(c(=O)n1C2)COC(=O)[C@]3(O)CC [irinotecan] (0.833333 µM)
morphology score [1]: -0.0173 | SARS-CoV-2 infection rate [2]: 98% (inactive)

CC(C)[C@@H]1CC[C@@H](C)C[C@H]1O [levomenthol] (10 µM)
morphology score [1]: -0.181 | SARS-CoV-2 infection rate [2]: 108% (inactive)

c1ccc2c(Cc3c[nH]c4ccccc34)c[nH]c2c1 [3,3'-diindolylmethane] (10 µM)
morphology score [1]: 0.0838 | SARS-CoV-2 infection rate [2]: 113% (inactive)

NC(=O)c1[nH]cnc1O (10 µM)
morphology score [1]: -0.0334 | SARS-CoV-2 infection rate [2]: 107% (inactive)

Cc1c2oc3c(C)ccc(C(=O)N[C@@H]4C(=O)N[C@H](C(C)C)C(=O)N5CCC[C@H]5C(=O)N(C)CC(=O)N(C)[C@@H](C(C)C)C(=O)O[C@@H]4C)c3nc-2c(C(=O)N[C@@H]2C(=O)N[C@H](C(C)C)C(=O)N3CCC[C@H]3C(=O)N(C)CC(=O)N(C)[C@@H](C(C)C)C(=O)O[C@@H]2C)c(N)c1=O [dactinomycin] (10 µM)
morphology score [1]: -0.16 | SARS-CoV-2 infection rate [2]: 109% (inactive)

O=C(O)c1cc2cccc([N+](=O)[O-])c2[nH]1 (10 µM)
morphology score [1]: -0.0876 | SARS-CoV-2 infection rate [2]: 100% (inactive)

O=[N+]([O-])/C=C/c1ccc2c(c1)OCO2 [3,4-methylenedioxy-beta-nitrostyrene] (10 µM)
morphology score [1]: 0.58 | SARS-CoV-2 infection rate [2]: 41% (active)

CC[C@H]1OC(=O)[C@H](C)C(=O)[C@H](C)[C@@H](O[C@@H]2O[C@H](C)C[C@H](N(C)C)[C@H]2O)[C@](C)(OC)C[C@@H](C)C(=O)[C@H](C)[C@H]2N(CCCCn3cnc(-c4cccnc4)c3)C(=O)O[C@]12C [telithromycin] (10 µM)
morphology score [1]: 0.0131 | SARS-CoV-2 infection rate [2]: 118% (inactive)

CC[C@H]1[C@@H](O)[C@@H]2[C@H](CC[C@]3(C)[C@@H]([C@H](C)CCC(=O)O)CC[C@@H]23)[C@@]2(C)CC[C@@H](O)C[C@@H]12 [obeticholic-acid] (10 µM)
morphology score [1]: 0.174 | SARS-CoV-2 infection rate [2]: 101% (inactive)

C[C@H]1O[C@H](O[C@H]2[C@H](O)[C@@H](O)[C@@H](O[C@H]3[C@H](O)[C@@H](O)C(O)O[C@@H]3CO)O[C@@H]2CO)[C@H](O)[C@@H](O)[C@@H]1N[C@H]1C=C(CO)[C@@H](O)[C@H](O)[C@H]1O (some centres not stated) [acarbose] (10 µM)
morphology score [1]: 0.085 | SARS-CoV-2 infection rate [2]: 100% (inactive)

FC(F)(F)c1cccc(-c2noc(-c3cc(-c4ccccc4)c(C(F)(F)F)s3)n2)c1 (10 µM)
morphology score [1]: -0.0447 | SARS-CoV-2 infection rate [2]: 114% (inactive)

Nc1ccc(S(=O)(=O)Nc2ccnn2-c2ccccc2)cc1 [sulfaphenazole] (10 µM)
morphology score [1]: 0.178 | SARS-CoV-2 infection rate [2]: 99.5% (inactive)

CN(C)CCOC(c1ccccc1)c1ccccc1 [diphenhydramine] (10 µM)
morphology score [1]: 0.203 | SARS-CoV-2 infection rate [2]: 86.5% (inactive)

CC1=C(C(=O)Nc2cc3cn[nH]c3cc2F)C(c2ccc(C(F)(F)F)cc2)CC(=O)N1 (configuration not stated) (10 µM)
morphology score [1]: 0.426 | SARS-CoV-2 infection rate [2]: 99% (inactive)

N#CSc1cc(SC#N)c(N)nc1N (0.833333 µM)
morphology score [1]: 0.125 | SARS-CoV-2 infection rate [2]: 98.5% (inactive)

Cc1[nH]c(/C=C2\C(=O)Nc3ccc(F)cc32)c(C)c1C(=O)NCCN1CCCC1 [toceranib] (0.833333 µM)
morphology score [1]: -0.0721 | SARS-CoV-2 infection rate [2]: 26% (active)

Clc1ccc(N2CCN(Cc3c[nH]c4ncccc34)CC2)cc1 (10 µM)
morphology score [1]: -0.0196 | SARS-CoV-2 infection rate [2]: 108% (inactive)

CCC(C)(C)c1ccc(CC(C)CN2C[C@@H](C)O[C@@H](C)C2)cc1 (some centres not stated) [amorolfine] (10 µM)
morphology score [1]: 0.198 | SARS-CoV-2 infection rate [2]: 93% (inactive)
